This note sets out measurements from PubChem BioAssay.

Assay [1] is described as follows: sensitizers of A549 cells to miR-34 induction, primary screen, imaging, A549 dox-inducible miR-34, nuclei and caspase counts (AID 1347080;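 active means compounds whose cell count with miR-34 switched on is under 0.7 times the count with it off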). Particulars: A549 miR-34 inducible, Hoechst nuclei count, 48 h.
Assay [2] can be described thus: survival rescue of mitochondrial mutant cells in low glucose, primary screen, MELAS cybrids, Rieske KO mouse fibroblasts, CellTiter-Glo (AID 1508586;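 active means mean z-score across replicates of 1.96 or higher in either the MELAS or the Rieske mutant cell line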;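 further: z relative to plate mean and SD of compound and empty wells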). In general terms: Cellular ATP, detected with luciferase, serves as a proxy for viable cell number.
Assay [3] in a line: ovarian cancer cell viability with rucaparib, profiling panel, oncology-focused library, rucaparib conditional (AID 1508598). Particulars: patient-derived ovarian cancer cells, CellTiter-Glo viability, 144 h, stronger effect = lower value.
The mark [4] stands for this setting: stronger effect = lower value, cell number ratio, induced over uninduced.
Setting [5] is: measured here: relative caspase fold change +Dox/-Dox.
Where [6] appears, read: measured here: total cells with miR-34 induction, stronger effect = lower value.
The mark [7] stands for this setting: measured here: total cells without miR-34 induction.
The mark [8] stands for this setting: MELAS cybrid survival, CellTiter-Glo 48 h, stronger effect = higher value.
[9] abbreviates: Rieske KO mouse fibroblast survival, CellTiter-Glo 72 h.
[10] abbreviates: at 0.000305 µM, OCI-C5x cells, with rucaparib 10 µM, 100% = cells with rucaparib alone.
[11] abbreviates: at 0.000305 µM, OCI-C5x cells, without rucaparib.
Where [12] appears, read: at 0.000305 µM, OCI-P5x cells, with rucaparib 20 µM, 100% = cells with rucaparib alone.
The mark [13] stands for this setting: at 0.000305 µM, OCI-P5x cells, without rucaparib.
Setting [14] is: at 0.00122 µM, OCI-C5x cells, with rucaparib 10 µM, 100% = cells with rucaparib alone.
[15] abbreviates: at 0.00122 µM, OCI-C5x cells, without rucaparib.
[16] abbreviates: at 0.00122 µM, OCI-P5x cells, with rucaparib 20 µM, 100% = cells with rucaparib alone.
Where [17] appears, read: at 0.00122 µM, OCI-P5x cells, without rucaparib.
Setting [18] is: at 0.00488 µM, OCI-C5x cells, with rucaparib 10 µM, 100% = cells with rucaparib alone.
The mark [19] stands for this setting: at 0.00488 µM, OCI-C5x cells, without rucaparib.
Setting [20] is: at 0.00488 µM, OCI-P5x cells, with rucaparib 20 µM, 100% = cells with rucaparib alone.
[21] abbreviates: at 0.00488 µM, OCI-P5x cells, without rucaparib.
[22] abbreviates: at 0.0195 µM, OCI-C5x cells, with rucaparib 10 µM, 100% = cells with rucaparib alone.
Where [23] appears, read: at 0.0195 µM, OCI-C5x cells, without rucaparib.
[24] abbreviates: at 0.0195 µM, OCI-P5x cells, with rucaparib 20 µM, 100% = cells with rucaparib alone.
Where [25] appears, read: at 0.0195 µM, OCI-P5x cells, without rucaparib.
The mark [26] stands for this setting: at 0.0781 µM, OCI-C5x cells, with rucaparib 10 µM, 100% = cells with rucaparib alone.
Where [27] appears, read: at 0.0781 µM, OCI-C5x cells, without rucaparib.
Setting [28] is: at 0.0781 µM, OCI-P5x cells, with rucaparib 20 µM, 100% = cells with rucaparib alone.
Where [29] appears, read: at 0.0781 µM, OCI-P5x cells, without rucaparib.
Setting [30] is: at 0.313 µM, OCI-C5x cells, with rucaparib 10 µM, 100% = cells with rucaparib alone.
Where [31] appears, read: at 0.313 µM, OCI-C5x cells, without rucaparib.
Setting [32] is: at 0.313 µM, OCI-P5x cells, with rucaparib 20 µM, 100% = cells with rucaparib alone.
Setting [33] is: at 0.313 µM, OCI-P5x cells, without rucaparib.
Where [34] appears, read: at 1.25 µM, OCI-C5x cells, with rucaparib 10 µM, 100% = cells with rucaparib alone.
The mark [35] stands for this setting: at 1.25 µM, OCI-C5x cells, without rucaparib.
Where [36] appears, read: at 1.25 µM, OCI-P5x cells, with rucaparib 20 µM, 100% = cells with rucaparib alone.
[37] abbreviates: at 1.25 µM, OCI-P5x cells, without rucaparib.
Where [38] appears, read: at 5 µM, OCI-C5x cells, with rucaparib 10 µM, 100% = cells with rucaparib alone.
The mark [39] stands for this setting: at 5 µM, OCI-C5x cells, without rucaparib.
Where [40] appears, read: at 5 µM, OCI-P5x cells, with rucaparib 20 µM, 100% = cells with rucaparib alone.
Setting [41] is: at 5 µM, OCI-P5x cells, without rucaparib.

Calls of active or inactive are those of the source.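 How the source made its calls, unless noted: active means normalized viability below 100% at a tested concentration; inactive means the rest.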

As to `Cn1ncnc1C1c2n[nH]c(=O)c3cc(F)cc(c23)NC1c1ccc(F)cc1` (stereo not drawn), the fold change in assay [1] (setting [4]) was 0.895 (inactive); in assay [1] (setting [5]) it was 1.04. Also, the cell count worked out at 2740 in assay [1] (setting [6]) and 3060 in assay [1] (setting [7]). The z-score is -0.229 (inactive) in assay [2] (setting [8]) and -0.124 in assay [2] (setting [9]).
In general, viability refers to a read-out of living cells in per cent, often relative to untreated cells. With `COc1ccccc1-c1cc(Nc2cccc(CS(N)(=O)=O)c2)ncn1`, the fold change in assay [1] (setting [4]) was 0.955 (inactive); in assay [1] (setting [5]) it was 0.462. The cell count was 3900 in assay [1] (setting [6]) and 4080 in assay [1] (setting [7]). In addition, the z-score was -0.3 (inactive) in assay [2] (setting [8]) and -1.46 in assay [2] (setting [9]). In addition, the viability in assay [3] (setting [10]) is 125% (inactive); in assay [3] (setting [11]), 105% (inactive); in assay [3] (setting [12]), 92.8% (active); in assay [3] (setting [13]), 91.1% (active); in assay [3] (setting [14]) it was 122% (inactive); in assay [3] (setting [15]), 98.9% (active). In addition, the viability was 96.8% (active) in assay [3] (setting [16]); 90.1% (active) in assay [3] (setting [17]); 127% (inactive) in assay [3] (setting [18]); 107% (inactive) in assay [3] (setting [19]); 103% (inactive) in assay [3] (setting [20]); 95.2% (active) in assay [3] (setting [21]). Also, the viability in assay [3] (setting [22]) is 126% (inactive); in assay [3] (setting [23]), 117% (inactive); in assay [3] (setting [24]) it was 103% (inactive); in assay [3] (setting [25]), 97.6% (active); in assay [3] (setting [26]) it was 126% (inactive); in assay [3] (setting [27]), 115% (inactive). For the same compound, the viability is 100% (inactive) in assay [3] (setting [28]); 102% (inactive) in assay [3] (setting [29]); 111% (inactive) in assay [3] (setting [30]); 102% (inactive) in assay [3] (setting [31]); 93.6% (active) in assay [3] (setting [32]); 99.6% (active) in assay [3] (setting [33]). The viability in assay [3] (setting [34]) is 125% (inactive); in assay [3] (setting [35]) it was 110% (inactive); in assay [3] (setting [36]), 91.1% (active); in assay [3] (setting [37]), 94.8% (active); in assay [3] (setting [38]) it was 105% (inactive); in assay [3] (setting [39]), 99.7% (active). For the same compound, the viability in assay [3] (setting [40]) is 64.2% (active); in assay [3] (setting [41]), 74.8% (active).
As to `CCC1OC(=O)C(C)C(OC2C[C@@](C)(OC)C(O)C(C)O2)C(C)C(OC2OC(C)CC(N(C)C)C2O)[C@@](C)(O)CC(C)C(=O)C(C)C(O)[C@]1(C)O` (stereo partly drawn), the fold change in assay [1] (setting [4]) is 0.879 (inactive); in assay [1] (setting [5]) it was 1.14. Moreover, the cell count in assay [1] (setting [6]) came out at 7750; in assay [1] (setting [7]), 8820. Besides, the z-score in assay [2] (setting [8]) was -0.0604 (inactive); in assay [2] (setting [9]), 0.782.
Take `CN(CC(=O)N(Cc1ccc(C2CCCCC2)cc1)c1ccc(C(=O)O)cc1)S(=O)(=O)c1c(F)c(F)c(F)c(F)c1F`: the results for the fold change in assay [1] (setting [4]) and in assay [1] (setting [5]) were 0.95 (inactive) and 0.314, respectively. In addition, the cell count in assay [1] (setting [6]) came to 3920; in assay [1] (setting [7]) it was 4130. In addition, the z-score in assay [2] (setting [8]) is 1.94 (inactive); in assay [2] (setting [9]), 0.483. The viability in assay [3] (setting [10]) was 114% (inactive); in assay [3] (setting [11]) it was 111% (inactive); in assay [3] (setting [12]), 97.3% (active); in assay [3] (setting [13]) it was 102% (inactive); in assay [3] (setting [14]), 115% (inactive); in assay [3] (setting [15]) it was 111% (inactive). Besides, the viability in assay [3] (setting [16]) is 96% (active); in assay [3] (setting [17]) it was 102% (inactive); in assay [3] (setting [18]), 119% (inactive); in assay [3] (setting [19]), 111% (inactive); in assay [3] (setting [20]) it was 92.6% (active); in assay [3] (setting [21]), 97.4% (active). Besides, the viability in assay [3] (setting [22]) is 118% (inactive); in assay [3] (setting [23]), 112% (inactive); in assay [3] (setting [24]), 97.6% (active); in assay [3] (setting [25]), 95.6% (active); in assay [3] (setting [26]), 126% (inactive); in assay [3] (setting [27]), 116% (inactive). Also, the viability is 93.1% (active) in assay [3] (setting [28]); 94.2% (active) in assay [3] (setting [29]); 115% (inactive) in assay [3] (setting [30]); 111% (inactive) in assay [3] (setting [31]); 94.9% (active) in assay [3] (setting [32]); 95.1% (active) in assay [3] (setting [33]). The viability was 114% (inactive) in assay [3] (setting [34]); 107% (inactive) in assay [3] (setting [35]); 8.63% (active) in assay [3] (setting [36]); 75.3% (active) in assay [3] (setting [37]); 3.43% (active) in assay [3] (setting [38]); 2.98% (active) in assay [3] (setting [39]). In addition, the viability in assay [3] (setting [40]) was 0.394% (active); in assay [3] (setting [41]) it was 0.691% (active).
